Assay results reported in PubChem BioAssay (NCI).
This is part of a sample that, as a whole, favours compounds with a hit. Of some 83,000 tested, about 20% had one in any assay.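 Treatment: one concentration, 48 hours, 96-well format. Scoring: percent growth, with anything below 10 considered active.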 Activity calls are given as the source filed them.

Columns and labels:
Experiment in all cases: NCI-60 one-dose screen, 48 h (100 = growth as untreated, 0 = no growth, -100 = all killed)
Conditions in all cases: 10 µM unless noted
SK-MEL-2 melanoma = test system: SK-MEL-2 melanoma
EKVX NSCLC = test system: EKVX NSCLC
UO-31 renal = test system: UO-31 renal
TK-10 renal = test system: TK-10 renal
ACHN renal = test system: ACHN renal
CAKI-1 renal = test system: CAKI-1 renal
A498 renal = test system: A498 renal
CCRF-CEM leukemia = test system: CCRF-CEM leukemia
MOLT-4 leukemia = test system: MOLT-4 leukemia
SR leukemia = test system: SR leukemia
RPMI-8226 leukemia = test system: RPMI-8226 leukemia
OVCAR-8 ovarian = test system: OVCAR-8 ovarian
OVCAR-5 ovarian = test system: OVCAR-5 ovarian
OVCAR-4 ovarian = test system: OVCAR-4 ovarian
SK-OV-3 ovarian = test system: SK-OV-3 ovarian
IGROV1 ovarian = test system: IGROV1 ovarian
OVCAR-3 ovarian = test system: OVCAR-3 ovarian
HS 578T breast = test system: HS 578T breast
NCI/ADR-RES ovarian = test system: NCI/ADR-RES ovarian
SN12C renal = test system: SN12C renal

Measured: growth

O=C(NC1CCCCC1)c1ccc(Cl)cc1
inactive: SK-MEL-2 melanoma 115% | EKVX NSCLC 98.5% | UO-31 renal 94.7% | TK-10 renal 102% | ACHN renal 104% | CAKI-1 renal 102% | A498 renal 82.4% | CCRF-CEM leukemia 98.4% | MOLT-4 leukemia 95.2% | SR leukemia 103% | RPMI-8226 leukemia 105% | OVCAR-8 ovarian 105% | OVCAR-5 ovarian 99.5% | OVCAR-4 ovarian 108% | SK-OV-3 ovarian 114% | IGROV1 ovarian 103% | OVCAR-3 ovarian 102% | HS 578T breast 106% | NCI/ADR-RES ovarian 101%

O=c1cc(Cl)nc2ccccn12
inactive: SK-MEL-2 melanoma 110% | EKVX NSCLC 102% | UO-31 renal 84% | TK-10 renal 105% | ACHN renal 110% | CAKI-1 renal 96.1% | A498 renal 103% | CCRF-CEM leukemia 119% | MOLT-4 leukemia 106% | RPMI-8226 leukemia 114% | OVCAR-8 ovarian 110% | OVCAR-5 ovarian 101% | OVCAR-4 ovarian 120% | SK-OV-3 ovarian 110% | IGROV1 ovarian 96.5% | OVCAR-3 ovarian 100% | HS 578T breast 104% | NCI/ADR-RES ovarian 104%

CCOC(=O)/C(O)=C(\C=N\C(=S)Nc1ccc(Cl)c(Cl)c1)C(=O)OCC
inactive: SK-MEL-2 melanoma 116% | EKVX NSCLC 82.8% | UO-31 renal 70.9% | TK-10 renal 117% | ACHN renal 96.3% | CAKI-1 renal 89.2% | A498 renal 101% | CCRF-CEM leukemia 97.7% | MOLT-4 leukemia 76.5% | SR leukemia 85.7% | OVCAR-8 ovarian 92.5% | OVCAR-5 ovarian 91.8% | OVCAR-4 ovarian 60.2% | SK-OV-3 ovarian 81.6% | IGROV1 ovarian 101% | OVCAR-3 ovarian 100% | HS 578T breast 95.6% | NCI/ADR-RES ovarian 90.8%

C[n+]1c(/C=C\C=C\N2CCCCC2)sc2ccccc21
active: SK-MEL-2 melanoma -51.1% | EKVX NSCLC 5.77% | CCRF-CEM leukemia 8.73% | MOLT-4 leukemia -9.41% | RPMI-8226 leukemia -30.4% | OVCAR-8 ovarian -17.7% | SK-OV-3 ovarian -3.97% | OVCAR-3 ovarian -24.8%
inactive: UO-31 renal 52.1% | TK-10 renal 22% | ACHN renal 66.2% | A498 renal 43.5% | OVCAR-5 ovarian 18.2% | OVCAR-4 ovarian 16.4% | HS 578T breast 34.5% | NCI/ADR-RES ovarian 62.5%

Cc1onc(-c2ccccc2Cl)c1C(=O)Cl
inactive: SK-MEL-2 melanoma 113% | SN12C renal 95.7% | UO-31 renal 91.2% | TK-10 renal 110% | ACHN renal 96.2% | CAKI-1 renal 93.5% | A498 renal 95.9% | CCRF-CEM leukemia 90.9% | MOLT-4 leukemia 114% | SR leukemia 83.8% | RPMI-8226 leukemia 99.9% | OVCAR-8 ovarian 95.4% | OVCAR-5 ovarian 103% | OVCAR-4 ovarian 98% | SK-OV-3 ovarian 99% | IGROV1 ovarian 117% | OVCAR-3 ovarian 127% | HS 578T breast 102% | NCI/ADR-RES ovarian 105%

Cc1ccc(NCN2C(=O)c3ccccc3C2=O)c(C)n1
inactive: SK-MEL-2 melanoma 124% | EKVX NSCLC 106% | UO-31 renal 87.3% | TK-10 renal 119% | ACHN renal 117% | CAKI-1 renal 105% | A498 renal 88.7% | MOLT-4 leukemia 104% | SR leukemia 119% | RPMI-8226 leukemia 105% | OVCAR-8 ovarian 99.6% | SK-OV-3 ovarian 113% | IGROV1 ovarian 112% | OVCAR-3 ovarian 130% | HS 578T breast 110% | NCI/ADR-RES ovarian 106%

OCC1OC(n2ccc3c2ncn2ncnc32)C(O)C1O (centres undefined)
inactive: SK-MEL-2 melanoma 67.7% | SN12C renal 27.5% | UO-31 renal 27.6% | TK-10 renal 22.2% | ACHN renal 29% | CAKI-1 renal 43.5% | CCRF-CEM leukemia 14.1% | MOLT-4 leukemia 16.1% | SR leukemia 20.6% | RPMI-8226 leukemia 60.7% | OVCAR-5 ovarian 30.2% | OVCAR-4 ovarian 53.3% | SK-OV-3 ovarian 58% | IGROV1 ovarian 53.4% | OVCAR-3 ovarian 28.9% | HS 578T breast 65.2% | NCI/ADR-RES ovarian 23.1%
active: A498 renal -5.58% | OVCAR-8 ovarian 6.1%

Clc1ccc(/C=C/c2ccccn2)cc1
active: CCRF-CEM leukemia -56%
inactive: SK-MEL-2 melanoma 103% | EKVX NSCLC 76.3% | UO-31 renal 78.1% | TK-10 renal 99.3% | ACHN renal 103% | A498 renal 77.3% | MOLT-4 leukemia 86.9% | RPMI-8226 leukemia 45.5% | OVCAR-8 ovarian 105% | OVCAR-4 ovarian 62.3% | SK-OV-3 ovarian 104% | IGROV1 ovarian 87.2% | OVCAR-3 ovarian 98.4% | NCI/ADR-RES ovarian 98.8%

CNc1ccccc1C(=O)N/N=C/C=C/c1ccccc1
inactive: SN12C renal 48.7% | UO-31 renal 43.8% | TK-10 renal 31.1% | ACHN renal 58.2% | CAKI-1 renal 12.7% | CCRF-CEM leukemia 12% | MOLT-4 leukemia 18.5% | RPMI-8226 leukemia 25.1% | OVCAR-5 ovarian 47.1% | OVCAR-4 ovarian 85.6% | IGROV1 ovarian 23% | HS 578T breast 16.5%
active: SK-MEL-2 melanoma 3.74% | A498 renal -8.31% | SR leukemia 2.42% | OVCAR-8 ovarian 6.6% | SK-OV-3 ovarian 7.51% | OVCAR-3 ovarian -23.7% | NCI/ADR-RES ovarian 3.92%

CCOS(=O)(=O)c1ccc([N+](=O)[O-])cc1
inactive: SK-MEL-2 melanoma 102% | EKVX NSCLC 110% | SN12C renal 101% | TK-10 renal 95% | ACHN renal 103% | CAKI-1 renal 99% | CCRF-CEM leukemia 99.2% | SR leukemia 88.2% | RPMI-8226 leukemia 106% | OVCAR-8 ovarian 104% | OVCAR-5 ovarian 103% | OVCAR-4 ovarian 101% | SK-OV-3 ovarian 111% | IGROV1 ovarian 105% | OVCAR-3 ovarian 106% | HS 578T breast 108% | NCI/ADR-RES ovarian 105%

Oc1cc2ccccc2c(-c2c(O)c(O)cc3ccccc23)c1O
inactive: EKVX NSCLC 35.9% | TK-10 renal 19.4% | ACHN renal 23.2% | CAKI-1 renal 19.1% | A498 renal 59.1% | MOLT-4 leukemia 30.6% | OVCAR-8 ovarian 39% | OVCAR-5 ovarian 51.8% | OVCAR-4 ovarian 27.3% | SK-OV-3 ovarian 31.7% | OVCAR-3 ovarian 44.9% | HS 578T breast 33.9% | NCI/ADR-RES ovarian 23%
active: SK-MEL-2 melanoma 5.57% | CCRF-CEM leukemia -12.5% | RPMI-8226 leukemia -33.3% | IGROV1 ovarian -47.5%

CCOc1ccc(C(=O)O)cc1
inactive: SK-MEL-2 melanoma 109% | EKVX NSCLC 99.6% | UO-31 renal 102% | TK-10 renal 99.6% | ACHN renal 109% | CAKI-1 renal 97.9% | A498 renal 84.7% | CCRF-CEM leukemia 105% | MOLT-4 leukemia 116% | OVCAR-8 ovarian 106% | OVCAR-5 ovarian 105% | OVCAR-4 ovarian 103% | SK-OV-3 ovarian 98.8% | IGROV1 ovarian 113% | OVCAR-3 ovarian 115% | HS 578T breast 95.3% | NCI/ADR-RES ovarian 105%

C=CCN1CCCC1=O
inactive: SK-MEL-2 melanoma 161% | EKVX NSCLC 96.8% | SN12C renal 94.2% | TK-10 renal 90.2% | ACHN renal 109% | CAKI-1 renal 95.8% | OVCAR-8 ovarian 110% | OVCAR-5 ovarian 124% | OVCAR-4 ovarian 94.8% | SK-OV-3 ovarian 92.9% | IGROV1 ovarian 114% | OVCAR-3 ovarian 128% | HS 578T breast 109% | NCI/ADR-RES ovarian 110%

Nc1ccc2ccccc2c1-c1c(N)ccc2ccccc12
active: SR leukemia 4.26% | OVCAR-3 ovarian 5.64%
inactive: SK-MEL-2 melanoma 15.5% | EKVX NSCLC 36.5% | UO-31 renal 40.8% | TK-10 renal 34.9% | ACHN renal 38.8% | CAKI-1 renal 28.6% | CCRF-CEM leukemia 12.9% | MOLT-4 leukemia 17.4% | RPMI-8226 leukemia 24.9% | OVCAR-8 ovarian 44% | OVCAR-5 ovarian 57.1% | OVCAR-4 ovarian 66% | SK-OV-3 ovarian 30.8% | IGROV1 ovarian 45.8% | HS 578T breast 35.6% | NCI/ADR-RES ovarian 16.5%

O=CNCCc1ccccc1
inactive: SK-MEL-2 melanoma 105% | EKVX NSCLC 97.3% | UO-31 renal 87.8% | TK-10 renal 92.4% | ACHN renal 98.5% | CAKI-1 renal 93.8% | A498 renal 111% | CCRF-CEM leukemia 103% | MOLT-4 leukemia 96.8% | RPMI-8226 leukemia 102% | OVCAR-8 ovarian 102% | OVCAR-5 ovarian 97.7% | OVCAR-4 ovarian 103% | SK-OV-3 ovarian 97% | IGROV1 ovarian 110% | OVCAR-3 ovarian 115% | HS 578T breast 102% | NCI/ADR-RES ovarian 106%

CCC(=O)Oc1c(C)cc(O)c2ccccc12
inactive: SK-MEL-2 melanoma 90.4% | EKVX NSCLC 97% | UO-31 renal 51.8% | TK-10 renal 132% | ACHN renal 77.5% | CAKI-1 renal 95.1% | A498 renal 101% | MOLT-4 leukemia 64% | RPMI-8226 leukemia 54.6% | OVCAR-8 ovarian 81.4% | OVCAR-5 ovarian 105% | OVCAR-4 ovarian 82.3% | SK-OV-3 ovarian 104% | IGROV1 ovarian 88.2% | OVCAR-3 ovarian 72.6% | HS 578T breast 91.2% | NCI/ADR-RES ovarian 85.2%

O=C1C=C(c2ccccc2)C(O)(c2ccccc2)C1 (centres undefined)
inactive: SK-MEL-2 melanoma 103% | EKVX NSCLC 89.8% | UO-31 renal 83.5% | TK-10 renal 99.6% | ACHN renal 96% | CAKI-1 renal 89.9% | A498 renal 105% | CCRF-CEM leukemia 100% | MOLT-4 leukemia 95.4% | RPMI-8226 leukemia 98.1% | OVCAR-5 ovarian 93.6% | OVCAR-4 ovarian 95.7% | SK-OV-3 ovarian 101% | IGROV1 ovarian 107% | OVCAR-3 ovarian 112% | HS 578T breast 109% | NCI/ADR-RES ovarian 104%
